PubChem BioAssay AID651768 (National Center for Advancing Translational Sciences (NCATS), 2012)
Out of some 360,000 compounds screened, about 1,700 (0.47%) were called active. Entries that show only a call come without a potency. About 2% were inconclusive and are not listed. Calls come from the whole dose curve; as a rule, active = well fitted inhibition curve with a large enough effect; inconclusive = small, poorly fitted or top-dose-only effect; inactive = no such curve, though single readings can be large or run the other way. For the sample, actives were picked, then their nearest neighbours and some compounds at random.
Note: nearly all actives have a fitted effect of over 55% in size.
Potency is the fitted concentration of half-maximal effect.

What follows are compounds tested against Bifunctional 3'-5' exonuclease/ATP-dependent helicase WRN (Homo sapiens) (UniProt Q14191) (assay: qHTS for Inhibitors of WRN Helicase). Settings: WRN helicase unwinding, fluorescent forked duplex, kinetic; series mostly up to 114 µM.
Chain of Bifunctional 3'-5' exonuclease/ATP-dependent helicase WRN (Homo sapiens) (Q14191 whole entry, looked up): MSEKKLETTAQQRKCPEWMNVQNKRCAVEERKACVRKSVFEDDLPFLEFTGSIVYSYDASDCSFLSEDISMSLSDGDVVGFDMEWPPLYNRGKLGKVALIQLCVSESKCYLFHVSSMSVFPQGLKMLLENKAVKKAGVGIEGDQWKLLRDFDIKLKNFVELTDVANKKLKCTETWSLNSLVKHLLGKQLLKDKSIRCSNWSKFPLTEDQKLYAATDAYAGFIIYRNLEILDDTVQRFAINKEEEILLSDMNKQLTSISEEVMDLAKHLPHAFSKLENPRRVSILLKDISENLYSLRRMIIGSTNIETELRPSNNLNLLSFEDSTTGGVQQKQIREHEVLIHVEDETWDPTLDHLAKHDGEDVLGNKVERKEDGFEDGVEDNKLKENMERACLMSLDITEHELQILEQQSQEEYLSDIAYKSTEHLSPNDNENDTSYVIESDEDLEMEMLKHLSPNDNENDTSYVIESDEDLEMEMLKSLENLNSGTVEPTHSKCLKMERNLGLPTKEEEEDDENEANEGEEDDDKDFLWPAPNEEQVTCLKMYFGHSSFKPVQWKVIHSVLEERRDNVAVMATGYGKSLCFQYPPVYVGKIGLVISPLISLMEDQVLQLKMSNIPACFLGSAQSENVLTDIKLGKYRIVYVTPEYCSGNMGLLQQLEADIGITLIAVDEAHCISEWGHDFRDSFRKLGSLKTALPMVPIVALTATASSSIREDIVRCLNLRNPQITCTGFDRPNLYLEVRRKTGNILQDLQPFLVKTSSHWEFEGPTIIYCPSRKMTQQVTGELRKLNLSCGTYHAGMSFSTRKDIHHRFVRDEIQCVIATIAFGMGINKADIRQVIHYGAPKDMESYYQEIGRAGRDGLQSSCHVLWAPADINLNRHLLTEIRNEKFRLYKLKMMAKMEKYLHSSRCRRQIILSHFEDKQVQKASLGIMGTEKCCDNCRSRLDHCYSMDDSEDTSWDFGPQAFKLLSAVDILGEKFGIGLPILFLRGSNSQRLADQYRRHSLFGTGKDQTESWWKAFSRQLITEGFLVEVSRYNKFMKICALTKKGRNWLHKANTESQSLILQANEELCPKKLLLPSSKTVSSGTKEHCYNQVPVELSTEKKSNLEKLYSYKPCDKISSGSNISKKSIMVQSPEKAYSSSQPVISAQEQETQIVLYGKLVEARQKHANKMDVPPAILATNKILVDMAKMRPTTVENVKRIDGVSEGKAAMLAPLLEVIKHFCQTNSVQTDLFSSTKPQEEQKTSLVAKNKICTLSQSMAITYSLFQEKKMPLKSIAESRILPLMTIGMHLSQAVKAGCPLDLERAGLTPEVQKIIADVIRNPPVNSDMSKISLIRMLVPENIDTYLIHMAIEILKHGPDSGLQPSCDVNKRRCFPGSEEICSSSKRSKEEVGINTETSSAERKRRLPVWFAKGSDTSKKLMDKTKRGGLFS
In short: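 WRN at 20 nM final was preincubated with compound for 15 min at room temperature; reaction started with 100 nM forked duplex oligonucleotide carrying fluorophore and quencher plus 2 mM ATP (final). Unwinding followed kinetically by red fluorescence (ex 525/em 598 nm).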
`CS/C(=C\[N+](=O)[O-])Nc1ccc(C)cc1` was tested, and the Potency was “inactive”. For `O=C(CCN1CCc2ccccc2C(O)(c2ccccc2)C1)c1ccc2c(c1)OCCO2` (stereo not given), the Potency was 31.6 µM (active). With `C[C@H]1CN([C@@H](C)CO)C(=O)CCCn2nncc2CO[C@@H]1CN(C)S(=O)(=O)c1cccc(C#N)c1` the Potency was “inactive”. In the case of `CCCCOc1ccc(Cl)cc1CSc1nncn1N`, the Potency is reported as “inactive”. `COC(=O)[C@@]1(Cc2ccc(F)cc2)[C@H]2c3cc(C(=O)N4CCCC4)n(C[C@H](O)CO)c3C[C@H]2CN1C(=O)c1ccccc1` was tested, and the Potency was “inactive”. For `Cc1c(C(=O)NCCN(C)C)oc2ccc(S(=O)(=O)N3CCCC3)cc12`, the Potency was “inactive”. With `O=C(NCCc1ccco1)c1nn(Cc2ccccc2)c(=O)c2ccccc12` the Potency was “inactive”. `Cc1nc2ccc(S(=O)(=O)NCC(=O)O)cc2s1` was tested, and the Potency was “inactive”. With `CC1CN(C(=O)c2ccccc2NS(=O)(=O)c2cccc([N+](=O)[O-])c2)CC(C)O1` (stereo not given) the Potency was “inactive”. In the case of `CCC(CC)NC(=O)CSc1nnc(-c2c[nH]c3ccccc23)o1`, the Potency is reported as “inactive”. For `N#C/C(=C\C1=C(N2CCOCC2)C(=C\c2ccccc2)/CC1)C(=O)Nc1ccccc1F`, the Potency was 15 µM (active). With `Cc1cc(C)c(S(=O)(=O)c2ccccc2)c(OC(=O)c2c(F)cccc2Cl)n1` the Potency was “inactive”. For `O=C(CSC(=S)N1CCCCC1)c1c(F)cccc1F`, the Potency was “inactive”. With `C/C=C\C=C\C(=O)N1CC2(CC(c3cccc(NC(=O)/C(C)=C\C)c3)=NO2)C[C@H]1C(N)=O` (stereo not given in full) the activity change, negative = inhibition was -13.3% [at 11.6 µM] (inactive). In the case of `Cc1cccc(N2CC(C)Cn3c2nc2c3c(=O)n(CC(=O)OCc3ccccc3)c(=O)n2C)c1` (stereo not given), the Potency is reported as “inactive”. With `Cc1cc(C)c2c(=O)[nH]c(SCC(=O)Nc3ccc(Br)cc3)nc2n1` the Potency was “inactive”. With `CCN(CC)CCNCC(=O)Nc1ccc(Oc2ccccc2)cc1` the Potency was “inactive”. With `CC(=O)c1ccc(NC(=O)C(C)N(C)CC(=O)Nc2ccccc2Cl)cc1` (stereo not given) the Potency was “inactive”. In the case of `CCc1cc(C(c2ccccc2OC)N2CCOCC2)c(NC(=O)c2ccccc2)s1` (stereo not given), the Potency is reported as “inactive”. In the case of `O=C(CSC1=Nc2ccccc2C2=NC(c3ccccc3)C(=O)N12)NCC1CCCO1` (stereo not given), the Potency is reported as “inactive”. `O=C(O)CSC(NC(=O)c1cccnc1)(C(F)(F)F)C(F)(F)F` was tested, and the Potency was “inactive”. `CN(C)c1ccc(CSc2ccccc2)cc1` was tested, and the Potency was “inactive”. For `[O-][n+]1c2c(nn1-c1ccc(Cl)c(Cl)c1)-c1nonc1CC2`, the Potency was “inactive”. With `Cc1cc(C)n(CC(O)COc2ccc(C(C)(C)C)cc2)n1` (stereo not given) the activity change, negative = inhibition was 2.02% [at 11.6 µM] (inactive). `Cc1cccc(C)c1-n1nnnc1C1(C)CCC(=O)N1CCOc1ccccc1` (stereo not given) was tested, and the Potency was “inactive”. `O=C1C=CC(=O)N1c1ccc(N2CCCCC2)cc1` was tested, and the Potency was 39.8 µM (active). In the case of `S=c1[nH]nc(-c2ccco2)n1/N=C/c1ccc(Br)s1`, the Potency is reported as “inactive”. In the case of `O=C(Cc1ccc([N+](=O)[O-])cc1)N/N=C/c1ccco1`, the Potency is reported as “inactive”. With `COc1ccc2ccn(C)c2c1` the Potency was “inactive”. In the case of `O=C(CCCCCn1c(=S)[nH]c2ccsc2c1=O)NC1CCCCC1`, the Potency is reported as “inactive”. For `COC(=O)[C@@]12C[C@@H](CC(=O)N3CCC(c4ccccc4)CC3)C(=O)N(Cc3ccccc3)C1=CCC(C)(C)C2`, the Potency was “inactive”. For `CC(C)(C)c1cc[n+](-c2[nH]c(=O)sc2/C=N/N=C(\[O-])c2ccccc2)cc1`, the Potency was “inactive”. With `Cc1cc2nc3n(c2cc1C)CC1CC(C(=O)NCCC(C)C)N(C)C31` (stereo not given) the Potency was “inactive”. With `CC1=C/C(=N\OS(=O)(=O)c2ccccc2)C=CC1=O` the Potency was 31.6 µM (active). With `CCc1nnc(NC(=O)c2ccco2)s1` the Potency was “inactive”. In the case of `CCCCN1C(=O)/C(=C(/C#N)C(N)=O)c2ccccc21`, the Potency is reported as “inactive”. For `COc1ccccc1NS(=O)(=O)c1ccc(C(=O)N2CCN(c3ccccc3O)CC2)cc1`, the Potency was “inactive”. With `COc1ccc(C(O)c2nc(-c3ccc(OC)nc3)cs2)cc1` (stereo not given) the Potency was “inactive”. In the case of `Cc1sc2nc(CSCC(=O)Nc3c(Cl)cccc3Cl)[nH]c(=O)c2c1C`, the Potency is reported as “inactive”. For `CN(C(=O)COC(=O)c1cc(-c2ccco2)nc2ccccc12)C1CCS(=O)(=O)C1` (stereo not given), the Potency was 31.6 µM (active). With `Cc1ccccc1-n1nc(C)c2c1N=C1C(Cl)=CC(Cl)=CN1C2c1ccc(C(=O)O)cc1` (stereo not given) the Potency was “inactive”. With `Cc1ccc(CCC(=O)Nc2ncc(Cc3cc(Cl)ccc3Cl)s2)o1` the Potency was “inactive”. With `Cc1[nH]c2ccccc2c1C(=O)c1cc([C@H](NC(=O)OC(C)(C)C)C(C)C)sc1N` the Potency was “inactive”. With `CCOc1ccc(CCN2C(=O)C(=O)N([C@@H](CC(C)C)CN3CCC[C@H]3CN3C(=O)C(=O)NC[C@@H]3Cc3ccccc3)C[C@@H]2CC(C)C)cc1` the Potency was “inactive”. `COc1cc(OC)cc(C2=Cc3ccccc3C(CC(=O)c3ccco3)N2c2ccc(-c3cnc(OC)nc3)cc2)c1` (stereo not given) was tested, and the Potency was “inactive”. In the case of `O=C(c1ccccc1)c1ccc(OC(=O)N2CCCC2)cc1`, the Potency is reported as “inactive”. With `COc1cccc(NCCC(=O)c2cccc([N+](=O)[O-])c2)c1` the Potency was “inactive”. `CCOc1cnc(C(=O)NNC(=O)c2ccccc2Br)o1` was tested, and the Potency was “inactive”. In the case of `Cc1ccnc(SC2CC(=O)N(c3ccccc3)C2=O)n1` (stereo not given), the Potency is reported as “inactive”. With `CCCCCc1c(-c2ccc(OC)c(OC)c2)ncn1CCc1ccccc1OC` the Potency was “inactive”. For `CC(=O)N(C1=C(Cl)C(=O)c2ccccc2C1=O)c1ccc(C(=O)O)cc1`, the Potency was 35.5 µM (active). In the case of `C#CCOCCOCCOCCNc1nc(N2CCN(C(=O)CCCCCCCCCCNC(=O)Cn3cc(CCCCCN)nn3)CC2)nc(N2CCN(C(=O)CCCCCCCCCCNC(=O)[C@H](CO)n3cc(CCCSC)nn3)CC2)n1`, the Potency is reported as 31.6 µM (active). With `O=C(Nc1nnc(SCc2ccccc2Cl)s1)c1cccc([N+](=O)[O-])c1` the Potency was “inactive”. In the case of `O=C(O)CSc1ccc(S(=O)(=O)N2CCCC2)cn1`, the Potency is reported as “inactive”. `COc1ccccc1C(CNC(=O)c1cccc(NS(=O)(=O)c2ccc(Br)cc2)c1)N(C)C` (stereo not given) was tested, and the Potency was “inactive”. With `COc1cccc2c1C(=O)c1c(O)c3c(c(O)c1C2=O)CC(O)(C(C)=NNC(=O)c1ccc(Cl)c(Cl)c1)CC3OC1CC(N)C(O)C(C)O1` (stereo not given) the Potency was 31.6 µM (active). In the case of `COc1cc2cc(CN(CCN3CCCC3)C(=O)Nc3ccccc3Cl)c(=O)[nH]c2cc1OC`, the Potency is reported as “inactive”. For `COc1ccc(NCc2nnc(SCc3ccccc3)n2-c2ccc(OC)cc2)cc1`, the Potency was “inactive”. For `N#Cc1c(C(F)(F)F)cc(-c2cccs2)nc1N1CCCCC1`, the Potency was “inactive”. `Cc1ccccc1NC(=O)CN1C(=O)N/C(=C\c2cccn2-c2cccc(C(=O)O)c2)C1=O` was tested, and the Potency was 10.6 µM (active). With `CC(=O)Nc1ccc(S(=O)(=O)NCC(=O)OCc2cc(=O)oc3ccc4ccccc4c23)cc1` the Potency was “inactive”. For `O=C(Nc1cccc([N+](=O)[O-])c1)N1CCc2ccccc2C1`, the Potency was “inactive”. `O=C(OC12CC3CC(CC(C3)C1)C2)c1ccc(NCc2cc(O)ccc2O)cc1` was tested, and the Potency was “inactive”. With `CS(=O)(=O)N1CCCCC1c1cc(C(=O)NCc2ccccc2)no1` (stereo not given) the Potency was “inactive”. With `CC(C(=O)Nc1ccc(O)c(C(=O)O)c1)N1C(=O)/C(=C/c2cccs2)SC1=S` (stereo not given) the activity change, negative = inhibition was -16.7% [at 11.6 µM] (inactive). `Clc1ccccc1CSc1nnc(-c2ccco2)c(-c2ccco2)n1` was tested, and the Potency was 50.1 µM (active). In the case of `COc1cc(OC)c(NC(=O)C2CCCN2C(=O)OCc2ccccc2)cc1Cl` (stereo not given), the Potency is reported as “inactive”. In the case of `c1ccc(-n2cccc2)c(N2CCCCC2)c1`, the Potency is reported as “inactive”. `Nc1nc2ncccn2c1-c1ccccc1` was tested, and the Potency was “inactive”. With `O=C(Nc1ccccc1Cl)/C(Cl)=C(\Cl)S(=O)c1ccccc1` (stereo not given) the Potency was 2.51 µM (active). With `CN1C=CC=C/C1=C1\SC(=S)N(Cc2ccccc2)C1=O` the Potency was “inactive”. For `CCOC(=O)c1cc(-c2ccc(F)cc2)n(CC(=O)NCc2ccccn2)c1C`, the Potency was “inactive”. For `CSc1nnc(SCc2nc3sc(C(=O)O)c(C)c3c(=O)[nH]2)s1`, the Potency was 35.5 µM (active). In the case of `O=C(c1cccnc1)N(c1cc2sc(=O)oc2c2ccccc12)S(=O)(=O)c1ccccc1`, the Potency is reported as 20 µM (active). In the case of `CCCCN(C(=O)C(CCSC)N1C(=O)c2ccccc2C1=O)c1c(N)n(CCC)c(=O)[nH]c1=O` (stereo not given), the Potency is reported as “inactive”. `FC(F)(F)c1cccc(-c2nc3ccccc3n2C(c2ccccc2)c2nc3ccccc3[nH]2)c1` (stereo not given) was tested, and the Potency was “inactive”. `COc1ccc(S(=O)(=O)N2CCC(C(=O)OCC(=O)c3ccccc3)CC2)cc1[N+](=O)[O-]` was tested, and the Potency was “inactive”. With `CCOC(=O)c1c(NC(=O)CSc2nnc(CN3CCOCC3)n2C)sc2c1CCCC2` the Potency was “inactive”. `CC(C)NC(=S)Nc1cccc2cnccc12` was tested, and the Potency was “inactive”. `CN(CCOc1ccc(CC2SC(=O)NC2=O)cc1)c1ccccn1` (stereo not given) was tested, and the Potency was “inactive”. In the case of `O=C(c1ccccc1)c1cc(-c2ccccn2)c(N2CCOCC2)s1`, the Potency is reported as “inactive”. With `CC(=O)Nc1ccc(Nc2c3ccccc3nc3ccccc23)cc1` the Potency was 25.1 µM (active). `CSc1nc(-c2ccco2)nn1C(=O)c1ccccc1Cl` was tested, and the Potency was “inactive”. In the case of `Cc1ccc(NC(=O)Cn2sc3ccccc3c2=O)cc1`, the Potency is reported as “inactive”. For `CCc1ccccc1NC(=O)CN(c1ccc(OC)cc1OC)S(=O)(=O)c1ccccc1[N+](=O)[O-]`, the Potency was “inactive”. In the case of `COc1ccc(CS(=O)/C(Cl)=C(/Cl)C(=O)Nc2ccc(OC)nc2)cc1` (stereo not given), the Potency is reported as 17.8 µM (active). For `O=c1ccc2c(-c3ccccc3S(=O)(=O)O)c3ccc(O)c(O)c3oc-2c1O`, the Potency was 0.212 µM (active). With `CCN1CCC2(CC1)N=C(c1ccc(F)cc1)C(=S)N2C(=O)c1ccc(C)cc1` the Potency was “inactive”. With `N#Cc1ccc(-c2nc3c(Cl)cc(C(F)(F)F)cn3c2Cc2ccccc2C(F)(F)F)cc1` the Potency was “inactive”. For `Cc1ccc(S(=O)(=O)N2CCC(=O)N([C@H](COCc3ccccc3)Cc3ccccc3)CC2)cc1`, the Potency was “inactive”.
